The nature of experiment [1]: Human pregnane X receptor (PXR) small molecule agonists, qHTS cell viability counter screen (AID 1346977). Note: nearly all actives have a fitted effect of over 50% in size. Note: potency is the fitted concentration of half-maximal effect. The gist of the method:
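PXR-Luc HepG2 cells in medium with 5% charcoal-stripped FBS were pre-incubated 5hr, then exposed to compounds for 24hr at 37C. Viability was read in the same wells by CellTiter-Fluor fluorescence, reagent added after 23hr with a 1hr incubation.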

Experiment [2] in a line: Caspase-3/7 induction in HepG2 cells by small molecules, qHTS assay (AID 1346978). Note: nearly all actives have a fitted effect of over 15% in size. Note: potency is the fitted concentration of half-maximal effect. The gist of the method: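 Wild-type HepG2 cells, 2,000/well, settled 5 hr at 37 C and 5% CO2, then compound-treated for 17 hr; caspase-3/7 activity read by luminescent Caspase-Glo 3/7 after 30 min at room temperature.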
(In general: Quantitative high-throughput screening tests each substance at several concentrations.)

The nature of experiment [3]: Caspase-3/7 induction in CHO-K1 cells by small molecules, qHTS cell viability counter screen (AID 1346979). Note: nearly all actives have a fitted effect of over 35% in size. Note: potency is the fitted concentration of half-maximal effect. Put shortly: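 Wild-type CHO-K1 cells were seeded at 1,500 per well, rested 5hr at 37 C, then exposed to compounds in DMSO. After 16hr, CellTiter-Fluor reagent was added and fluorescence read 1hr later as the viability measure.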
Experiment [4] is described as follows: Caspase-3/7 induction in CHO-K1 cells by small molecules, qHTS assay (AID 1346980). Note: nearly all actives have a fitted effect of over 15% in size. Note: potency is the fitted concentration of half-maximal effect. The gist of the method: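 Wild-type CHO-K1 cells exposed to compounds for 17hr at 37 C, 5% CO2. Caspase-3/7 activity then measured by Caspase-Glo 3/7 luminescence after 30min at room temperature.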
The target in experiment [5] is Acetylcholinesterase (Homo sapiens) (UniProt P22303). The experiment can be described thus: Acetylcholinesterase (AChE) small molecule antagonists: colormetric cell-based qHTS assay (AID 1347395; calls by dose curve; note: nearly all actives have a fitted effect of over 30% in size; note: potency is the fitted concentration of half-maximal effect). Put shortly: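 SH-SY5Y cells, plated overnight at 37 C, were exposed to compounds for 30 min at 37 C and 5% CO2. Acetylthiocholine plus DTNB was then added, and thiocholine from endogenous AChE was quantified colorimetrically after 90 min at 37 C.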

In experiment [6] the target is Nuclear receptor subfamily 1 group I member 2 (Homo sapiens) (UniProt O75469). The experiment is described as follows: Human pregnane X receptor (PXR) small molecule agonists, qHTS assay (AID 1346982). Note: nearly all actives have a fitted effect of over 35% in size. Note: potency is the fitted concentration of half-maximal effect. Put shortly:
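Luciferase signal from ONE-Glo (30 min, room temperature) measured activation of hPXR-driven CYP3A4 reporter expression in PXR-Luc HepG2 cells treated with compounds for 24 hr at 37 C.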

Experiment [7] can be described thus: Caspase-3/7 induction in HepG2 cells by small molecules, qHTS cell viability counter screen (AID 1346981). Note: series mostly up to about 92 µM; nearly all actives have a fitted effect of over 30% in size. Put shortly: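 HepG2, WT, 2,000 cells/well; 5 hr pre-incubation 37 C/5% CO2; compound pin-transferred from DMSO; 16 hr exposure; CellTiter-Fluor, 1 hr; fluorescence read.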
Experiment [8] deals with Nuclear receptor subfamily 1 group I member 2 (Rattus norvegicus) (UniProt Q9R1A7). The experiment is described as follows: Rat pregnane X receptor (rPXR) activation by small molecules, qHTS assay (AID 1346983). Note: nearly all actives have a fitted effect of over 20% in size. The conditions noted are these: rPXR luciferase reporter cells, One-Glo luminescence, 24 h; max activation: hits give high values. The gist of the method:
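Cell-based rPXR activation assay: rPXR cells, 2,000 per well, rested 5hr at 37 C, then exposed to compounds in DMSO for 24 hr at 37 C. Luciferase activity read by One-Glo luminescence after 30 min at room temperature.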

The target in experiment [9] is Nuclear receptor subfamily 1 group I member 2 (Homo sapiens) (UniProt O75469). The experiment is described as follows: CYP3A4 induction through human pregnane X receptor (PXR) by small molecules, qHTS assay (AID 1346984). Note: nearly all actives have a fitted effect of over 40% in size. The gist of the method:
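Luminescence readout: luciferase signal after One-Glo (30 min, room temperature), following 3 h at 37C with 3uM final Luciferin-IPA P450 substrate. Cells were DPX-2 (HepG2, PXR/CYP3A4-luc co-transfected) dosed for 24 h.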

Experiment [10] has the same target. The experiment is described as follows: Human pregnane X receptor (PXR) activation by small molecules, qHTS assay (AID 1346985). Note: nearly all actives have a fitted effect of over 40% in size. Put shortly: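 DPX-2 cells (HepG2 co-transfected with a PXR response element and a CYP3A4-promoter luciferase construct) were seeded at 2,000 per well, rested 5 hr at 37C, then exposed to DMSO-dissolved compounds for 24 hr. Activation was read as luciferase luminescence.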

Unmarked numbers belong to inactive results. Inconclusive results are not listed. Activity calls are given as the source filed them. Unless noted, calls come from the whole dose curve; as a rule, active = well fitted curve in the direction sought with a large enough effect in the repeat runs; inconclusive = weak or mixed curves; inactive = no such curve, though single readings can be large; an effect the other way counts as inactive or inconclusive.
% is set by controls: 0 for no effect and ±100 for the full control effect.

Chain of Nuclear receptor subfamily 1 group I member 2 (Homo sapiens) (O75469 whole entry, looked up): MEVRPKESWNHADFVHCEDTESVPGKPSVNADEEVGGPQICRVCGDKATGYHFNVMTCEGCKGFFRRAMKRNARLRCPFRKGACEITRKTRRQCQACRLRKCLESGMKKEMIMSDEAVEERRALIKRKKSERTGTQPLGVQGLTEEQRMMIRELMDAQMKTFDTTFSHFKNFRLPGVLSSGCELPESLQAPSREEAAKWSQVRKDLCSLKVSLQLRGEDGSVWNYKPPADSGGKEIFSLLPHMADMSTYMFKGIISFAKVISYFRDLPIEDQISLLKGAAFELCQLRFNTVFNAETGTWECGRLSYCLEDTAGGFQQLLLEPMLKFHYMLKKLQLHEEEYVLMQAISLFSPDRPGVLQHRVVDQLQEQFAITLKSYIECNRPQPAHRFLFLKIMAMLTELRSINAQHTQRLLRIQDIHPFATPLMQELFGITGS
Chain of Acetylcholinesterase (Homo sapiens) (P22303 whole entry, looked up): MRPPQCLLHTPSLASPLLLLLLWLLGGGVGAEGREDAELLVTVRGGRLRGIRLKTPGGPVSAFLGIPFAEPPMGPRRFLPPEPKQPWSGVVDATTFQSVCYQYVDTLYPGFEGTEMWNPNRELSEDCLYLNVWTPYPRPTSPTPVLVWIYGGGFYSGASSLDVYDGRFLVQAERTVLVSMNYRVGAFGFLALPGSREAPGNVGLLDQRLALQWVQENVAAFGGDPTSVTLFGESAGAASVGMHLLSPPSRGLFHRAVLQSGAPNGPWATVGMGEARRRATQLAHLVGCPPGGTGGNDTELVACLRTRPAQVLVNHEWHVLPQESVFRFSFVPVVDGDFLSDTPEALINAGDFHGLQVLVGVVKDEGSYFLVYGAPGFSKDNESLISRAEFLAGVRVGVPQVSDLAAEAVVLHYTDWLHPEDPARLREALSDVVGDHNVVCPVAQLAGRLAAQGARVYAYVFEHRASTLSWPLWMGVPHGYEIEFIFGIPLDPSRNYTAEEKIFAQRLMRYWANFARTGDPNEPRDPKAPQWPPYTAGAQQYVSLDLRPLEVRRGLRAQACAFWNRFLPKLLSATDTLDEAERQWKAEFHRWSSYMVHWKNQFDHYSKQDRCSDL
Chain of Nuclear receptor subfamily 1 group I member 2 (Rattus norvegicus) (Q9R1A7 whole entry, looked up): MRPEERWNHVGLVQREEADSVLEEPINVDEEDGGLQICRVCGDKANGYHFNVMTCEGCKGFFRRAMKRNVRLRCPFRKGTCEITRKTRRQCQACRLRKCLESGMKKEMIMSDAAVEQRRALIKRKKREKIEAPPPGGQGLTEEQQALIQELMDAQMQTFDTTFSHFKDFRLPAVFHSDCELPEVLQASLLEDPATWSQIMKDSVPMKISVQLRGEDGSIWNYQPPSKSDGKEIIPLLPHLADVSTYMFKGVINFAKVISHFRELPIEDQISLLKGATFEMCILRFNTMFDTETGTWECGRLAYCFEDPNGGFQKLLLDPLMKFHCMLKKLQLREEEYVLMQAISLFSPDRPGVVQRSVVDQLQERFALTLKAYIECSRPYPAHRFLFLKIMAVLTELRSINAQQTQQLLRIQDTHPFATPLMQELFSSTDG

As to `CCC(C)(C)C(=O)OC1=C(c2ccc(Cl)cc2Cl)C(=O)OC12CCCCC2`, the Potency result in [1], in experiment [2], in [3], in experiment [4] and in experiment [5] was “inactive” each time.
As to `NC(=O)c1ccc(N)nc1`, the Potency result in experiment [1], in [2], in experiment [4], in experiment [6] and in experiment [5] was “inactive” throughout. Moreover, the Potency in experiment [3] was 2.73 µM (active).
For the molecule `CCOC(=O)OC1=C(c2cc(C)ccc2C)C(=O)NC12CCC(OC)CC2` (centres undefined), the Potency entry in experiment [1], in experiment [2], in [3], in experiment [4], in experiment [7] and in [5] was “inactive” in each case.
Take `COC12CC[C@@]3(C[C@@H]1C(C)(O)C(C)(C)C)[C@H]1Cc4ccc(O)c5c4[C@@]3(CCN1CC1CC1)[C@H]2O5` (some centres undefined): the Potency in experiment [1] was 54.1 µM (active); in [2], 60.7 µM (active); in experiment [3], 43 µM (active); in experiment [4], 48.2 µM (active). In experiment [5], the Potency result was “inactive”.
Consider `CCCCOP(=O)(CCCC)OCCCC`, for which the Potency entry in [1], in experiment [2], in [3], in experiment [4], in experiment [6] and in experiment [5] was “inactive” in each case.
For `CCOCCOC(C)=O`, the Potency result in [1], in [2], in experiment [3], in [4], in experiment [7] and in experiment [5] was “inactive” throughout.
In the case of `CC(C)[C@H](C(=O)OC(C#N)c1cccc(Oc2ccccc2)c1)c1ccc(OC(F)F)cc1` (some centres undefined), the Potency result in [1], in experiment [2], in [4] and in [7] was “inactive” throughout. In experiment [6], the Potency is 9.69 µM (active).
Turning to `NC(=O)CCl`, the Potency entry in experiment [1], in experiment [2], in experiment [4], in experiment [7] and in experiment [6] was “inactive” in each case.
In the case of `C[C@@H]1CC[C@@]2(OC1)O[C@H]1[C@@H](O)[C@H]3[C@@H]4CC[C@H]5C[C@@H](O[C@@H]6O[C@H](CO)[C@H](O[C@@H]7O[C@H](CO)[C@@H](O)[C@H](O[C@@H]8OC[C@@H](O)[C@H](O)[C@H]8O)[C@H]7O[C@@H]7O[C@H](CO)[C@@H](O)[C@H](O[C@@H]8O[C@H](CO)[C@@H](O)[C@H](O)[C@H]8O)[C@H]7O)[C@H](O)[C@H]6O)[C@H](O)C[C@]5(C)[C@H]4CC[C@]3(C)[C@H]1[C@@H]2C`, the results for the Potency in experiment [1] and in experiment [3] were 10.3 µM (active) and 4.59 µM (active), respectively. Also, the Potency entry in experiment [2], in [4], in [6] and in experiment [5] was “inactive” in each case.
Take `CCOCn1c(-c2ccc(Cl)cc2)c(C#N)c(Br)c1C(F)(F)F`: the Potency in experiment [1] was 0.864 µM (active); in experiment [3], 2.73 µM (active); in experiment [6], 1.37 µM (active). Moreover, the Potency result in [2], in [4] and in experiment [5] was “inactive” in each case.
For `O=C1C=CC(=O)c2ccccc21`, the Potency was 48.6 µM (active) in experiment [1] and 5.45 µM (active) in experiment [3]. Besides, the Potency result in experiment [2], in experiment [4], in [6] and in experiment [5] was “inactive” each time.
Consider `COc1cc(N)c(Cl)cc1C(=O)NC1CN2CCC1CC2` (centres undefined), for which the Potency entry in experiment [1], in experiment [2], in experiment [3], in experiment [4], in experiment [6] and in [9] was “inactive” each time. The Potency result in [10] was “inactive”. Moreover, the max activation in [8] is -2.4%.
On to `CC(C)(C)c1cc([N+](=O)[O-])cc(C(C)(C)C)c1O`, for which the Potency was 5.45 µM (active) in [1], 7.7 µM (active) in [3] and 5.45 µM (active) in experiment [6]. Besides, the Potency entry in experiment [2], in experiment [4] and in experiment [5] was “inactive” in each case.
For `CCC(C)c1cc([N+](=O)[O-])cc([N+](=O)[O-])c1OC(=O)C=C(C)C` (centres undefined), the values for the Potency in [1], in [3] and in [6] were 27.3 µM (active), 43.3 µM (active) and 61.1 µM (active), respectively. Further, the Potency entry in experiment [2], in experiment [4] and in experiment [5] was “inactive” each time.
As for `CCOP(=S)(OCC)SCCS(=O)(=O)CC`, the Potency entry in experiment [1], in experiment [2], in [3], in experiment [4] and in experiment [6] was “inactive” throughout. Also, the Potency in [5] was 35.6 µM (active).
On to `Cc1cc(C(F)(C(F)(F)F)C(F)(F)F)ccc1NC(=O)c1cccc(I)c1C(=O)NC(C)(C)CS(C)(=O)=O`, for which the Potency entry in experiment [1], in experiment [2], in experiment [3], in experiment [4] and in [5] was “inactive” each time. Further, the Potency in [6] was 13.8 µM (active).
On to `O=[N+]([O-])c1cc(Cl)ccc1Cl`, for which the Potency result in [1], in experiment [2], in experiment [4], in experiment [7] and in experiment [6] was “inactive” in each case.
For `CCCCN(CCCC)C(=S)[S-].CCCCN(CCCC)C(=S)[S-].[Zn+2]`, the Potency was 13.7 µM (active) in experiment [1] and 21.7 µM (active) in experiment [3]. In addition, the Potency result in experiment [2], in experiment [4] and in experiment [5] was “inactive” throughout.
